Source: PubChem BioAssay
In the library only some 14% were active in any assay of this set; here they are far more common.
4-MU autofl: qHTS Assay for Spectroscopic Profiling in 4-MU Spectral Region | compound autofluorescence, 340/450 nm, 4-MU equivalents; hits give high values | max dye-equivalent concentration, M | hit rate 11% among 59,000 | AID 589, 2007; in the data active means max dye-equivalent concentration above about 10 nM; inconclusive means mostly about 1.1 nM to 9.6 nM
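Compounds in 100 mM Tris, pH 8.0, incubated 15 min at room temperature, then fluorescence read at 340 nm excitation/450 nm emission. Signal converted to 4-MU dye-equivalent concentration using an on-plate six-point 4-MU standard curve.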
HSD17B inhib: qHTS Assay for Inhibitors of HSD17B4, hydroxysteroid (17-beta) dehydrogenase 4. 3-hydroxyacyl-CoA dehydrogenase type-2 (Homo sapiens), Q99714. recombinant HSD17B10, NADH fluorescence kinetic. Potency, µM (top dose mostly 57.1 µM), for inactives: top-dose activity change, negative = inhibition, most hits filed as inhibitors. hit rate 7.6% among 75,000. AID 893, 2007;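 further: the protocol describes HADH2 (HSD17B10) and not the HSD17B4 of the title; potency means the concentration at half of the fitted maximal effect; on the % scale 0 is the no-effect control and ±100 the full control effect; nearly all actives have a fitted effect of over 70% in size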
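Activity followed as NADH fluorescence increase (ex 360, em 450 nm) every 30 seconds for 4 min, using final 90 uM beta-hydroxybutyryl CoA and 1 mM NAD+. Recombinant His-tagged enzyme, 20 nM, pH 9.0 Tris buffer, 15 min compound preincubation.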
AID923: qHTS Assay for Allosteric/Competitive Inhibitors of Caspase-1: Spectroscopic Profiling in AFC Spectral Region; compound fluorescence, AFC spectral region (405/520 nm); Potency, µM (top dose mostly 57.5 µM), for the others: at the highest dose fluorescence increase, most hits filed as activators; hit rate 1.1% among 75,000; AID 923, 2007; further: potency means the concentration at half of the fitted maximal effect; 0% is about no effect
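Titrations up to 57 uM read every 20 sec for 3 min (405/520 nm) with 50 nM caspase 1 and 5 uM Ac-WEHD-AFC, pH 7.5 HEPES buffer. Fluorescence-vs-time intercept gave baseline, scaled against on-plate AFC standard.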
HADH2 inhib: qHTS Assay for Inhibitors of HADH2 (Hydroxyacyl-Coenzyme A Dehydrogenase, Type II). 3-hydroxyacyl-CoA dehydrogenase type-2 (Homo sapiens), Q99714. recombinant HADH2, NADH fluorescence, beta-hydroxybutyryl-CoA. Potency, µM (highest dose often 57.1 µM), for the others: at the top dose activity change, negative = inhibition, most hits filed as inhibitors. hit rate 3.4% among 73,000. AID 886, 2007; further: potency means the concentration at half of the fitted maximal effect; on the % scale 0 is the no-effect control and ±100 the full control effect; nearly all actives have a fitted effect of over 60% in size
Target sequence (Q99714 whole entry, looked up, one chain of several): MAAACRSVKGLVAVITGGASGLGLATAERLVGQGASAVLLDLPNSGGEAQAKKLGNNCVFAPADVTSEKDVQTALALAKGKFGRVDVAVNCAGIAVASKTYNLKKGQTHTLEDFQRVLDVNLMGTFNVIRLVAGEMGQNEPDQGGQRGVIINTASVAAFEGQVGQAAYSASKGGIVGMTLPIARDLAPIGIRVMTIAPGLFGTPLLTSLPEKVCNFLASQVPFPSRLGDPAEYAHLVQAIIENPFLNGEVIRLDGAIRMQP
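Activity measured as NADH fluorescence gain (360/450 nm), taken as the change between first and last reads of a 4-min kinetic run. Conditions: pH 9.0 Tris buffer, 20 nM E. coli-expressed His-tagged enzyme, 1 mM NAD+, 90 uM beta-hydroxybutyryl-CoA; 15-min compound preincubation.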
CRE-bla Fsk: Cell signaling CRE-BLA (Fsk stim); Potency, µM (titrated, usually from 38.2 µM), for the others: at the highest dose activity change, negative = inhibition, hits mostly activators; CHO CRE-bla reporter (cAMP response element driving beta-lactamase), forskolin EC10, beta-lactamase ratio; AID 662, 2007; hit rate 2.5% among 71,000; active means well fitted activation curve with a large enough effect in the signal ratio, with a control signal flat, not every such curve was filed as active; inconclusive means small, poorly fitted or top-dose-only effect, or effect the other way, or a change in a side signal; the % refers to the signal ratio; further: potency means the concentration at half of the fitted maximal effect; % of control where 0% means no effect
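Beta-lactamase reporter under a cAMP responsive element in CHO cells; compounds tested in titration series against EC10 NKH 477, 3 h at 37 °C. Read-out: CCF4 FRET ratio 460nm/530nm (excitation 405nm) giving %Activity, fitted to AC50.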
A350 fluor: qHTS Assay for Spectroscopic Profiling in A350 Spectral Region. max dye-equivalent concentration, M. hit rate 11% among 59,000. AID 590, 2007. Compound autofluorescence, 340/450 nm, Alexa 350 dye-equivalents; hits give high values; in the data active means max dye-equivalent concentration above about 10 nM; inconclusive means mostly about 1.1 nM to 9.6 nM
* hit, by the source's call; i = inactive; ? = inconclusive; . = no result given; [ ] = another dose, or the depositor's remark. Unless noted, the call rests on the fitted dose curve; in most records, active means well fitted curve in the direction sought with a large enough effect; inconclusive means small, poorly fitted or top-dose-only effect, or another doubt; inactive means no such curve, though single readings can be large; an effect the other way counts as inactive or inconclusive.

SMILES | 4-MU autofl | HSD17B inhib | AID923 | HADH2 inhib | CRE-bla Fsk | A350 fluor
O=C(O)c1c2ccccc2cc2ccccc12 | . | 25µM* | 3% | -13% | ? | .
Nc1nc2c(ncn2[C@@H]2C=C[C@@H](CO)C2)c(=O)[nH]1 | i | -3%[11.4 µM] | -2%[11.5 µM] | 3%[11.4 µM] | 5%[7.6 µM] | i
O=C(O)CC[P+](c1ccccc1)(c1ccccc1)c1ccccc1 | i | 3%[11.4 µM] | -4%[11.5 µM] | 19%[11.4 µM] | ? | i
CCNc1nnc(-c2ccc(C)cc2)o1 | i | 32µM* | -1% | -13% | -3% | i
CC(C)C(=O)Nc1ccc2c(c1)C(=O)N(CCC(=O)O)C2=O | . | 32µM* | 6% | 16µM* | -2% | .
O=C(NCCC1=CCCCC1)C1CCN(S(=O)(=O)c2cccc3nsnc23)CC1 | 8.6e-08M* | -8% | 0% | ? | -21% | 6.8e-08M*
Cc1oc2cc(O)ccc2c(=O)c1Oc1ccccc1 | . | 32µM* | 9% | 25µM* | -5% | .
CCNc1nc(-c2ccc(Cl)cc2)cs1 | i | -4% | 1% | 3.2µM* | 1% | i
COc1cccc(C(=O)N(Cc2cc3cc(C)ccc3[nH]c2=O)CC2CCCO2)c1 (stereo not given) | 1.2e-08M* | ? | -2% | 16% | -13% | 1.1e-08M*
COc1ccc(C=Nc2c(O)ccc3ccccc23)cc1OC | 1.3e-08M* | 4µM* | 3%[11.5 µM] | 59%[11.4 µM] | 9%[7.6 µM] | ?
CCOc1ccc(-c2nnc3ccc(SCC(=O)N4CCN(c5ccccc5)CC4)nn23)cc1 | 2.4e-08M* | 3% | -1% | 18% | -2% | 2.6e-08M*
N#Cc1nc(COc2cccc(Cl)c2)oc1NCc1ccncc1 | i | 2% | 1% | -11% | ? | i
CC[C@@H]1OC(=O)[C@@H](C)[C@H](O[C@@H]2C[C@@](C)(OC)[C@@H](O)[C@H](C)O2)[C@H](C)[C@H](O[C@@H]2O[C@@H](C)C[C@@H](N(C)C)[C@H]2O)[C@@](C)(O)C[C@H](C)C(=O)[C@@H](C)[C@H](O)[C@@]1(C)O | i | . | . | -3% | ? | i
COc1cccc(Nc2ncc3ncc(=O)n(C)c3n2)c1 | i | 8% | 4% | 7% | 9% | i
O=C(O)c1cccc(OCCO)c1 | i | 6%[11.4 µM] | 4%[11.5 µM] | -5%[11.4 µM] | -4%[7.6 µM] | i
CCn1c2c(c3cc(C(=O)O)ccc31)CCCC2=O | 3.9e-08M* | ? | 0% | -19% | ? | 3.9e-08M*
N#Cc1cn(-c2ccccc2)nc1-c1ccc2c(c1)OCCO2 | i | 20µM* | 0% | 3% | 12% | i
COc1ccc(C(=O)n2nc(-c3ccco3)nc2SC)cc1OC | i | ? | 1% | -22% | ? | i
COc1cc2ccccc2cc1C(=O)OCC(=O)N1CCOCC1 | 9.8e-07M* | 7.9µM* | 2% | ? | -3% | 9.2e-07M*
CC(=O)NCCNc1ncnc2ccc(-c3c(C)noc3C)cc12 | i | ? | 3% | -5% | ? | i
O=C(O)c1ccc(CNCc2ccccc2)cc1 | i | 7%[11.4 µM] | 0%[11.5 µM] | -2%[11.4 µM] | 0%[7.6 µM] | i
CSc1ccc(Cl)c(C(=O)OCC(=O)NCc2ccco2)c1 | i | 25µM* | 1% | -16% | ? | i
O=P(c1ccccc1)(c1ccccc1)C(O)c1ccncc1 (stereo not given) | i | 7.9µM* | 0% | 12% | 0% | i
O=C1NC(c2cccs2)Nc2ccccc21 (stereo not given) | 1.9e-07M* | . | . | . | . | 2.2e-07M*
Cc1nc(C)c(C(=O)C2=C(O)C(=O)N(CCN3CCOCC3)C2c2ccco2)s1 (stereo not given) | 9.6e-08M* | -29% | 10% | 2% | 7% | 1.3e-07M*
SMILES | 4-MU autofl | HSD17B inhib | AID923 | HADH2 inhib | CRE-bla Fsk | A350 fluor
Cc1noc(C)c1-c1nc(NCc2cccs2)c2ccccc2n1 | i | ? | 2% | 25µM* | ? | i
CCn1nc(NC(=O)c2ccncc2)c2cc3ccc(C)cc3nc21 | 6.6e-08M* | 461% | 6% | 44% | 13µM* | 8.5e-08M*
COc1ccc2c(c1)OCC(Cc1ccc(O)c(OC)c1)C2=O (stereo not given) | . | -3% | -3% | . | . | .
CN=c1scc(C)n1/N=C/c1ccc(O)cc1 | ? | -16% | 4% | -8% | 0% | ?
COc1ccccc1-c1noc(-c2cccnc2)n1 | i | -1% | 1% | -6% | 23% | i
COc1cc(OC)c2c(c1Cl)O[C@@]1(C2=O)[C@H](C)CC(=O)C[C@@H]1OC | 1.4e-08M* | 13µM* | -3%[25.7 µM] | -12%[25.6 µM] | -7%[17.1 µM] | 1.2e-08M*
COc1ccc(NC(=O)Nc2ccccc2C)c(OC)c1 | . | 1% | 5% | 8% | . | .
CCCc1nc(SCc2ccccn2)c2c(=O)n(C)c(=O)n(C)c2n1 | . | 1% | -4% | 1% | 5µM* | .
CN(C)CCCNc1oc(-c2ccc(Cl)cc2)nc1C#N | 9.2e-08M* | 32µM* | 0% | ? | ? | 1.2e-07M*
Cn1c(=O)c2[nH]cnc2n(-c2ccccc2)c1=O | 2.6e-08M* | -16% | 3% | 13% | ? | 2.9e-08M*
CCOC(=O)Oc1ccc2c(c1)C(C)=CC(C)(C)N2C(=O)OCC | i | . | . | . | . | i
COC(=O)[C@@H]1[C@@H]2C[C@H]3c4[nH]c5cc(OC)ccc5c4CCN3C[C@@H]2C[C@H](OC(=O)c2cc(OC)c(OC)c(OC)c2)[C@H]1OC | 2e-08M* | -8%[25.6 µM] | 7%[25.7 µM] | 8%[25.6 µM] | -11%[17.1 µM] | 1.6e-08M*
Cn1c(=O)c2c(O)cc(=O)n(-c3ccccc3)c2n(C)c1=O | i | 5% | 0% | 9% | 1% | i
CN(C)c1ccccc1CN1CCCN(Cc2ccccc2N(C)C)C1c1ccncc1 | i | 10%[11.4 µM] | 0%[11.5 µM] | 8%[11.4 µM] | -7%[7.6 µM] | i
COc1cc2c(cc1OC)C(c1ccc(N)cc1)=NNC(=O)C2 | . | -13% | -1% | 5% | ? | .
Cc1cc(N2CCC(C)CC2)n2ncc(-c3ccccc3)c2n1 | 7.5e-08M* | 25µM* | 16% | ? | ? | 1.7e-08M*
O=c1cc[nH]c(=S)[nH]1 | . | -2% | 0% | . | . | .
O=C(CSc1ccc2nnc(-c3ccccc3)n2n1)N1CCCCC1 | ? | ? | -1% | -13% | 12% | 1e-08M*
